High-throughput results (PubChem)
Compounds with a hit are over-represented: about 1.8% of the library has one in this group of screens.
GLP1R inv ag = GLP-1 receptor (human) inverse agonism | P43220 | HEK293 GLP-1R CRE-luciferase, luminescence, 24 h; GLP-1R form is constitutively active | Potency, µM (top dose mostly 38.3 µM), without a hit: at the highest dose activity change, negative = inhibition, usual class: inhibitors | 410,000 tested, 1.6% active; further: on the % scale 0 is the no-effect control and ±100 the full control effect; nearly all actives have a fitted effect of over 55% in size
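Inverse agonists were sought by their lowering of basal cAMP reporter luciferase output in HEK293 cells stably carrying constitutively active human GLP-1R, after 24 h compound treatment.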
GLP1R ag = agonists of human GLP-1 receptor | Potency, µM (top dose mostly 45.6 µM), for the others: at the highest dose activation, most hits filed as activators | P43220 | AID 624172 | 380,000 tested, 0.007% active | HEK293 GLP-1R CRE-luciferase, luminescence, 4-6 h; cells express a hypersensitive GLP-1R form; further: % of control where 0% means no effect
PTHR1 ag = activates the human parathyroid hormone receptor PTHR1. Q03431. HEK293 GP2 PTHR1 cells, GloSensor cAMP luminescence, 1 h. Potency, µM (top dose mostly 115 µM), for inactives: top-dose activation, usual class: activators. 410,000 tested, 0.075% active. AID 743266; further: nearly all actives have a fitted effect of over 55% in size
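HEK-293-derived GP2 cells expressing PTHR1 and a GloSensor cAMP reporter, 3,000/well, plated overnight, given luciferin plus IBMX (each 0.5 mM as added) for 1 h at 37 °C, then compound for 1 h at 37 °C. Luminescence was read after 15 min at room temperature.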
GCN5L2 inh = blocks human GCN5L2 histone acetyltransferase; GCN5L2 HAT assay, ThioGlo1 CoA-SH fluorescence; Potency, µM (top dose mostly 58.9 µM), for the others: at the highest dose activity change, negative = inhibition, actives largely listed as inhibitors; 390,000 tested, 0.21% active; AID 504327; further: on the % scale 0 is the no-effect control and ±100 the full control effect
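GCN5L2 (20 nM) in 50mM HEPES pH 7.5, 0.1mM EDTA, 0.01% Tween-20 preincubated 15 min with compounds at room temperature. Reaction started with H3(1-25) 75uM, acetyl-CoA 70uM, ThioGlo1 50uM; CoA-thiol fluorescence (Ex340/Em540) read at 0 and 20 min.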
RGS4 inh = inhibitors of human regulator of G protein signaling 4. 390,000 tested, 0.039% active. P49798. Transcreener GDP fluorescence polarization, RGS4-accelerated GTP hydrolysis. Potency, µM (highest dose often 114 µM), without a hit: top-dose activity change, negative = inhibition, usual class: inhibitors; further: on the % scale 0 is the no-effect control and ±100 the full control effect; nearly all actives have a fitted effect of over 75% in size
Target sequence (P49798 whole entry, looked up): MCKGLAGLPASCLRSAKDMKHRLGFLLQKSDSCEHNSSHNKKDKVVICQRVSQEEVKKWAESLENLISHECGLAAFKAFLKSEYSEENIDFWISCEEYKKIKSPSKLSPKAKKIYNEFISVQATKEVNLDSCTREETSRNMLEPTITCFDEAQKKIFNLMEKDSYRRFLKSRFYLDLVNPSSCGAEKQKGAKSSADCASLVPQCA
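MLSMR compounds (23 nl, pin-transferred) preincubated 10 min at room temperature with a 500nM (2x) first reagent, then RGS4 at 900nM (2x) plus Transcreener GDP mix added; fluorescence polarization (620/688 nm) read before and after 90 min at 30 °C.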
HEK293 tox = cytotoxicity in counter-screen for GLP-1R inverse agonists. HEK293 cAMP-luciferase reporter cells, luminescence, 24 h. Potency, µM (titrated, usually from 38.3 µM), inactives show at the top dose activity change, negative = inhibition, most hits filed as inhibitors. 410,000 tested, 0.13% active. AID 624418;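 further: loss of luciferase light is scored as toxicity; on the % scale 0 is the no-effect control and ±100 the full control effect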
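MLSMR compounds, 24 hr on cells at 37 deg C/5% CO2; luminescence after luciferase reagent (12 min RT). Inhibition counted as the undesired cytotoxic outcome.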
Starred values were filed as active, the others as inactive; i = inactive; ? = inconclusive; . = no result given; [ ] = remark or other dose. The call rests on the fitted dose curve; in most records, active means well fitted curve in the direction sought with a large enough effect; inconclusive means small, poorly fitted or top-dose-only effect, or another doubt; inactive means no such curve, though single readings can be large; an effect the other way counts as inactive or inconclusive. Potency means the concentration at half of the fitted maximal effect.

SMILES	GLP1R inv ag	GLP1R ag	PTHR1 ag	GCN5L2 inh	RGS4 inh	HEK293 tox
CCN(CC)CCCN=Cc1c(O)n(-c2c(C)cccc2C)c(=O)c2ccccc12	?	-3.0%	-12.4%	-6.1%	11.9%	1.0%
Cc1cc(C(=O)NNc2cc(Cl)ccc2Cl)no1	?	-6.1%	-10.6%	?	-47.5%	4.0%
CCn1nc(C)c2c(-c3ccccc3)cc(=O)n(C(C)C(=O)Nc3cccc(F)c3)c21 (stereo not given)	7.94µM*	.	i	-15.2%	-18.6%	0.4%
COc1ccc(OC)c2c1C(=O)C(Cl)=C(Cl)C2=O	?	-8.4%	-95.8%	12.6µM*	-148.9%	?
CCCCS/C(N)=N/N=C/c1ccccc1O	?	24.6%	-36.5%	-1.0%	-24.2%	2.82µM*
COc1ccccc1/C=C/CN1CCCC(CO)(Cc2cccc(Cl)c2)C1 (stereo not given)	11.2µM*	13.3%	-15.4%	-14.3%	-6.6%	?
Cc1ccc(CNC(=O)c2cc3c(s2)-c2ccccc2SC3)cc1	?	.	i	-6.2%	-19.4%	-10.9%
Clc1ccccc1Cn1nc(-c2ccccc2)nc1-c1ccccc1	?	1.9%	-0.2%	-3.4%	-8.9%	0.3%
CCc1nc2c(OCc3ccc(Cl)cc3)cccn2c1N(C)C(=O)c1ccco1	10µM*	-0.1%	-59.9%	.	.	-23.2%
CC(C)(C)c1ccc(S(=O)(=O)N2CCN(CCC#N)CC2)cc1	10.2%	-3.2%	-40.5%	3.2%	-10.0%	2.5%
CC(C)c1nnc(NC(=O)c2ccc3c(c2)OCO3)s1	1.12µM*	-0.8%	-40.4%	-2.4%	-36.0%	-9.9%
O=C(Nc1ccccc1)Nc1cc(Cl)cc(Cl)c1	2.82µM*	-47.3%	-15.9%[57.5 µM]	-4.4%	-16.3%	?
O=C(CNc1ccc2c(c1)OCO2)N/N=C\c1cn(Cc2ccc(F)cc2)c2ccccc12	.	.	.	-7.6%	.	.
CC(C)(C)c1ccc(NC(=O)COC(=O)C2(C)CC2(Cl)Cl)cc1 (stereo not given)	3.55µM*	1.3%	-28.2%	-13.2%	3.0%	-23.9%
FC(F)Oc1ccc(NC(=S)NC23CC4CC(CC(C4)C2)C3)cc1	4.47µM*	5.8%	-78.0%	-1.9%	-5.6%	?
CC[C@@H](C)[C@H](CN[C@H](CNC)C(C)C)NC[C@@H](C)c1ccc(CC(C)C)cc1	?	-0.5%	14.0%	3.5%	-12.5%	11.2µM*
COC(=O)c1cc2oc3ccccc3c2n1Cc1nc(-c2ccc(Cl)cc2)oc1C	3.5%	.	i	-1.9%	-21.5%	19.5%
C/C(=N/NS(=O)(=O)c1ccc(Cl)cc1)c1cccc(NC(=O)c2ccc(Cl)cc2Cl)c1	?	-10.5%	-9.2%	?	-15.0%[11.4 µM]	-1.5%
COc1ccc(N2CCN(c3ncnc4scc(-c5ccccc5)c34)CC2)cc1	6.31µM*	11.9%	-13.0%	-10.7%	3.7%	-7.1%
O=C(O)Cn1c(-c2ccccc2)cc2ccccc21	-9.5%	-2.5%	-17.2%	-10.6%	2.5%	-17.5%
C=CCCN(C(CC(C)C)C(=O)OC)S(=O)(=O)c1cc(Br)ccc1Br (stereo not given)	11.2µM*	-0.9%	-29.9%	-9.8%	0.5%	5.3%
COc1ccc(NC(=O)CN(C)C(=O)c2cn(-c3ccccc3)nc2-c2cccs2)cc1	11.2µM*	-0.6%	i	-4.6%	11.0%	-4.3%
Cc1c(Cl)cccc1NC(=O)CSc1ncnc2c1cnn2CCc1ccccc1	?	9.1%	i	-3.6%	-21.8%	-13.1%
